Source: PubChem
D2 PAM-1 = positive allosteric modulators of human D2 dopamine receptor. DiscoveRx D2 beta-arrestin cells, luminescence, 90 min; 100% = 57 uM dopamine signal. potentiation, % (no concentration beside the values). 360,000 tested, 0.23% active; in the data active = potentiation above about 50%
Target sequence (P14416 whole entry, looked up): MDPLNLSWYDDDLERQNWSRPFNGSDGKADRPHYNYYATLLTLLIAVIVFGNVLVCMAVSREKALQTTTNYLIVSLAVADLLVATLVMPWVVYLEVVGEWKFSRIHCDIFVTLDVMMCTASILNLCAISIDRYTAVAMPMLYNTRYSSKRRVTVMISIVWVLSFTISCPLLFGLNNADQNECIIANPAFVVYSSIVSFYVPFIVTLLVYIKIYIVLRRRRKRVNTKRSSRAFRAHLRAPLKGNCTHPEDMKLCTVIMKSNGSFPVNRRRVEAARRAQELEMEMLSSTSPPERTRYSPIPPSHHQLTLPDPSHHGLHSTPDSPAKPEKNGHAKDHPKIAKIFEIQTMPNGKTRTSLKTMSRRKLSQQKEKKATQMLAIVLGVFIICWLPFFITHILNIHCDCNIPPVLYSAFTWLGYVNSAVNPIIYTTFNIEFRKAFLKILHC
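PathHunter beta-arrestin assay in DiscoveRx D2 cells. Compounds were added with an EC20 of dopamine (50 nM final) for 90 min at 37 deg C. Luminescence was read 1 h after detection reagent, with 57 uM dopamine as the EC100 control.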
D2 ag-1 = agonists of human D2 dopamine receptor; HEK293 T-REx D2 cells, calcium flux agonist mode; activation, % at 2 µM; 340,000 tested, 0.53% active; AID 485358;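 active = activation over 3 SD above normal in the single-dose calcium agonist read, cut at about 30% in these data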; also: 0% is about no effect
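Agonism scored from kinetic calcium signal (1 read/sec, 180 s) following compound pin transfer, after a 10 s baseline. Cells: HEK293 Trex line expressing inducible D2 receptor coupled to calcium, dye-loaded after overnight culture at 30 C.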
D2 antagonist = antagonizes the human D2 dopamine receptor. P14416. HEK293 TREx D2 cells, calcium flux, dopamine EC80. inhibition, % at 10 µM. 340,000 tested, 2% active. AID 485344; in the data active = inhibition above about 30%; inactive = below that, where a call was filed; also: 0% is about no effect
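Dopamine at EC80 is the agonist stimulus; test compounds precede it by 180 s. Calcium flux read kinetically in a force-coupled, inducible HEK293 T-REx D2 cell line.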
D2 PAM-2 = D2 dopamine receptor (human) potentiation | HEK293 T-REx D2, calcium flux, EC20 dopamine potentiation | potentiation, % at 10 µM | 340,000 tested, 0.34% active;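 active = potentiation over 3 SD above the plate norm, cut at about 30% in these data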; also: 0% is about no effect
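Potentiation of an EC20 dopamine calcium response is measured in a force-coupled, tetracycline-inducible Hek293 Trex D2 line. Compound-only kinetic reads over 180 s flag agonists before dopamine addition.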
D2 ag-2 = activates the human D2 dopamine receptor | activation, % (concentration not given with the values) | DiscoveRx PathHunter D2 beta-arrestin, luminescence, 90 min; 100% = 57 uM dopamine signal | 360,000 tested, 0.084% active | AID 624465; in the data active = activation above about 40%
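DiscoveRx PathHunter D2 beta-arrestin cells (2,100/well) attached overnight, then compound-stimulated 90 min at 37 C in HBSS/10 mM HEPES/0.1% Tween-20 buffer; beta-galactosidase complementation read by luminescence after 1 h at ambient temperature. Dopamine 57 uM final (EC100) as control.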
* marks the source's active call; other numbers are inactive results; ? = inconclusive; . = no result given; ! = not confirmed by another sample. The list is not random: actives were taken first. Their share in the collection is about 2.4%.

SMILES	D2 PAM-1	D2 ag-1	D2 antagonist	D2 PAM-2	D2 ag-2
CCN(CC)S(=O)(=O)c1cccc(-c2nnc(SCC(=O)c3cc(C)n(C4CC4)c3C)o2)c1	11.0	0.9	-5.2	2.8	-0.1
O=C(COc1ccc(Br)cc1)Nc1cccc2cccnc12	.	0.6	.	-1.1	.
CSC1=NSC2=NC(=O)/C(=C/c3coc4ccccc4c3=O)C(=N)N12	-6.5	55.2*	-13.2	12.5	0.7
COc1ccc(C2C3=C(CC(C)(C)CC3=O)Nc3c2c(=O)n(C)c(=O)n3C)cc1OC (stereo unspecified)	-21.1	0.2	7.9	1.9	0.5
O=C(Nc1ccc(Cl)cc1)N1CCC(c2nc(-c3ccccc3Cl)no2)CC1	-16.0	0.3	31.2*	0.5	3.1
CC(C)C(C)(C#N)NC(=O)CSc1ncnc2sc(-c3ccccc3)cc12 (stereo unspecified)	-10.4	0.6	31.0*	-13.3	1.0
CCc1nn2c(=O)cc(COC(=O)c3ccccc3)nc2s1	.	-0.1	.	-8.5	.
Cc1nn(-c2ccccc2)c(Cl)c1C(=O)NCc1cccs1	-3.4	-1.2	44.5*	-6.3	-1.1
CN(C)C1=NC[C@H](Cc2ccccc2)N1CCc1cccc(F)c1	-20.5	0.1	0.5	4.0	-4.4
COc1ccc(C(CNC(=O)c2oc3c(Cl)cccc3c2C)N2CCCC2)cc1 (stereo unspecified)	-44.5	0.3	39.1*	-21.3	-3.9
Cc1ccc(Cl)cc1N1CCN(C(=O)CSc2nnc3n2C(C)(C)Cc2ccccc2-3)CC1	6.5	-0.4	-11.6	30.5*	1.5
COc1cccc(NC(=O)CN(C)C(=O)CSc2nc(C)cc(C)n2)c1	-0.9	-1.0	41.0*	-5.4	-2.0
CCOc1ccc2ccccc2c1/C=N\NC(=O)OC	-19.5	-0.7	-1.4	-3.4	0.4
CCN1CCN(c2nc(N(C)c3ccccc3)nc(N)c2[N+](=O)[O-])CC1	-13.6	5.0	49.5*	-19.5	-1.7
CCN(CC)S(=O)(=O)c1ccc2c(c1)c(=O)c(C(=O)NCc1ccc(Cl)cc1)cn2C	.	0.1	.	7.8	.
CCOc1ccc(OCCSc2nc3ccccc3[nH]2)cc1	7.6	3.0	9.4	32.2*	1.8
CCOc1ccc(-c2cc3c(=O)n(CC(=O)NCc4ccc(F)cc4)ccn3n2)cc1	.	-2.0	.	-4.3	.
O=C(CC12CC3CC(CC(Br)(C3)C1)C2)NC1CCCC1	-3.0	1.5	33.7*	6.6	-0.5
Cc1ccc(N(CC(=O)N2CCN(c3cc(C)ccc3C)CC2)S(=O)(=O)c2c(C)nn(C)c2C)cc1	.	-0.8	.	-5.8	.
CCN(CC)c1nn2c(=O)c(C(=O)NCCc3ccc(C)cc3)cnc2s1	.	-0.3	.	.	.
CCn1cc(C(=O)N2CCc3ccccc3C2)c(=O)c2cc(S(=O)(=O)N3CCCCC3)ccc21	.	68.1*	-14.1	-21.0	.
CCCCCOP(=O)(OCCCCC)C1(NS(=O)(=O)c2ccccc2)C=CC(=O)c2ccccc21 (stereo unspecified)	90.2*	-0.7	-6.2	4.8	?
COc1ccccc1CNC(=O)Nc1nc(C(N)Cc2ccc(Cl)cc2)cs1 (stereo unspecified)	-2.7	.	.	.	7.7
COc1ccccc1C(NC(=O)C1CCN(CCOc2ccc(Cl)cc2Cl)CC1)c1ccccn1 (stereo unspecified)	-15.0	.	.	.	-2.5
COc1cc(N)c(Cl)cc1C(=O)N[C@@H]1CCN(CCCOc2ccc(F)cc2)C[C@@H]1OC	.	1.1	76.6*	-23.9	.
SMILES	D2 PAM-1	D2 ag-1	D2 antagonist	D2 PAM-2	D2 ag-2
CCCCn1c(N)c(N(CCC(C)C)C(=O)c2cccc(S(=O)(=O)N3CCN(C)CC3)c2)c(=O)[nH]c1=O	-15.4	0.1	34.0*	-4.9	-5.1
N#CC(C#N)=C1C=C2C=C(N3CCCCCC3)CCC2CC1 (stereo unspecified)	9.7	153.9*	82.9*	-19.0	?
CC(=O)Nc1ccc(SCCN2CC[C@@H](O)CCC2=O)cc1	0.0	-0.1	-10.8	19.3	-2.4
COc1ccccc1NC(=O)Cn1c(O)c(N=NC(=O)c2ccccc2O)c2ccccc21	9.1	3.5	55.1*	-4.3	?
OC1(c2ccc(Cl)cc2)CCN(Cc2cn[nH]c2-c2ccc(F)cc2)CC1	-16.4	3.1	56.4*	-19.6	2.0
COc1cccc(C2/C(=C(\O)c3ccc4c(c3)OCO4)C(=O)C(=O)N2CCN(C)C)c1OC (stereo unspecified)	-9.8	-2.3	41.0*	4.2	-3.5
COc1ccc(OC)c(C2CC(=O)N(c3cccc(C)c3)C3=C2C(=O)OC3)c1 (stereo unspecified)	.	-0.1	.	3.2	.
CCN(C(=O)CN(C)S(=O)(=O)c1ccc2c(c1)c(=O)n(C)c(=O)n2C)c1ccc(OC)cc1	.	.	.	-0.9	.
OC1CCN(Cc2ccc3ccccc3c2)CC1	-13.9	0.7	45.6*	-15.3	-1.6
CCc1nn2c(=O)cc(COC(=O)CNC(=O)c3ccccc3)nc2s1	.	.	.	12.3	.
CC(C)CC(=O)Nc1ccc(C(=O)CN2C(=O)NC3(CCOc4ccccc43)C2=O)cc1 (stereo unspecified)	13.3	0.3	1.4	32.9*	2.1
COc1cccc(OC)c1Oc1ccc(C(F)(F)F)cn1	-5.0	-0.5	66.1*	8.9	2.1
CCCC(O)c1nc2ccccc2n1CCCOc1ccc(Cl)cc1 (stereo unspecified)	.	-0.1	.	-1.5	.
Oc1ccc(C2CNCCc3c2cc(O)c(O)c3Cl)cc1 (stereo unspecified)	58.3*!	0.1	-2.9	8.5	?
CCCn1cc(S(=O)(=O)c2ccccc2)c(=O)c2cc(OC)c(OC)cc21	-7.2	-0.3	1.5	39.4*	-3.4
O=C(CCC(=O)N1CCOc2ccc(Cl)cc21)NCc1ccccc1	-11.3	-0.2	36.7*	-22.6	0.2
COc1ccc(NC(=O)c2cc3c(=O)n(C)c4cc(Cl)ccc4c3s2)cc1Cl	.	-0.4	.	-12.8	.
Cc1csc(=O)n1CCC(=O)OCC(=O)Nc1ccc(C(N)=O)cc1	-1.3	0.1	-3.2	-4.5	-5.3
COc1ccc(C(=O)C2CCN(C(=O)c3ccco3)CC2)cc1	-0.1	-0.2	-12.6	5.2	-2.9
Cc1cccc(/C=N/NC(=O)c2cc3c(s2)-c2ccccc2CC3)c1	-0.4	0.9	31.8*	14.2	0.4
O=C(c1cccc(Br)c1)N1CCN(C(=O)N2CCOCC2)CC1	-21.7	0.8	18.5	-5.0	-2.2
C=C1C2=C(C(=O)N1OC)[C@@H](O)[C@@](C)(O)[C@@H](CCCCC)O2	3.8	.	.	.	2.9
CN(CC(=O)Nc1cccc(F)c1)CC(=O)Nc1cccc(S(=O)(=O)N2CCCCCC2)c1	-12.4	0.3	-11.7	-4.9	-2.7
CC(C)(C)OC(=O)N1CCNc2ccccc2C1	-36.3	1.2	30.5*	-4.1	-4.3
C/C(=N\O)c1c(O)cc(-c2ccccc2)n(-c2ccccc2)c1=O	-1.0	30.9*	-5.8	-24.1	-7.9
